# In ChEMBL document CHEMBL1961873, “Compounds: GSK PKIS; Assays: Nanosyn kinase panel” (2012):
# Columns and labels:
# [1] = biological target: 5'-AMP-activated protein kinase catalytic subunit alpha-2 (Homo sapiens) (UniProt P54646); conditions: at 1 µM
# [2] = biological target: T1, NUAK family SNF1-like kinase 1 (Homo sapiens) (UniProt O60285); conditions: at 0.1 µM
# T1 sequence (whole entry): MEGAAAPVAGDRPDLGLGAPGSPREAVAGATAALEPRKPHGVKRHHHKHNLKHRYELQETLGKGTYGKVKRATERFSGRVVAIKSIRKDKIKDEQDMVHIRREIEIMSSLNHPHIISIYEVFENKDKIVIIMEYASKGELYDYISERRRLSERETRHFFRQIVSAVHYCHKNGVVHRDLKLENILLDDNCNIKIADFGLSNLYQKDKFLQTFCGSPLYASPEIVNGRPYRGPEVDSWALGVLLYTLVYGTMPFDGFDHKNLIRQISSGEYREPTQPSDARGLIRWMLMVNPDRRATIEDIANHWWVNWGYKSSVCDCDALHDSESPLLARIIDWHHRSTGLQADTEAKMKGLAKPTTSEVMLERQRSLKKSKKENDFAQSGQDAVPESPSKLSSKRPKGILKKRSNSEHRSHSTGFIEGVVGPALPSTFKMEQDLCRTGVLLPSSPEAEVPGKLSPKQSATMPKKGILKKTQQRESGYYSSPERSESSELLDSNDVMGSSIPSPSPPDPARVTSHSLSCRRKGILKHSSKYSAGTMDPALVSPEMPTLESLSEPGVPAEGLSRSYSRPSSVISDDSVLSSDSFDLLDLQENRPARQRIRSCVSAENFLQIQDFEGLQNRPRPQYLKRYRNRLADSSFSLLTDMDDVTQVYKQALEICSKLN
# [3] = biological target: T1, NUAK family SNF1-like kinase 1 (Homo sapiens); conditions: at 1 µM
# [4] = biological target: T2, Serine/threonine-protein kinase BRSK1 (Homo sapiens) (UniProt Q8TDC3); conditions: at 0.1 µM
# T2 sequence (whole entry): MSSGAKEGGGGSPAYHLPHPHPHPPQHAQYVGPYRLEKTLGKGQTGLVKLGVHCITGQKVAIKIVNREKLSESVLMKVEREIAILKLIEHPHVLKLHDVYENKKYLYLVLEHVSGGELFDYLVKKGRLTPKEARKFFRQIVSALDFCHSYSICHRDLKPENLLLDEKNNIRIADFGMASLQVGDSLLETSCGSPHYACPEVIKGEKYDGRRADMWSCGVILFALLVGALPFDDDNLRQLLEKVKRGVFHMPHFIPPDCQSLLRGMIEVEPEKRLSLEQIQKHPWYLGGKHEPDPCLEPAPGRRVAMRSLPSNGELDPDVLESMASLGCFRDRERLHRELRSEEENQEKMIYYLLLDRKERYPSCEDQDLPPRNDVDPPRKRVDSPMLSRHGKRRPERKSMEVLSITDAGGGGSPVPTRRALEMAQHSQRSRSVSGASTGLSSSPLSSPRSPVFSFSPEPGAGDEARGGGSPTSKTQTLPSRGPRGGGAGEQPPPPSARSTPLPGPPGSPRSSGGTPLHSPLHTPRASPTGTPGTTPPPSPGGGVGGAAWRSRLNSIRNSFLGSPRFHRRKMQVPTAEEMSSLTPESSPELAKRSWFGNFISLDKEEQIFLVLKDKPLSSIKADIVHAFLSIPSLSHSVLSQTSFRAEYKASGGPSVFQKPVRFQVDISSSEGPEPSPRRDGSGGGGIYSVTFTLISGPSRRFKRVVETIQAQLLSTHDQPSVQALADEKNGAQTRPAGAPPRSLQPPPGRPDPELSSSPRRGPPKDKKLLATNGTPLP
# [5] = biological target: T2, Serine/threonine-protein kinase BRSK1 (Homo sapiens); conditions: at 1 µM
# [6] = biological target: T3, Serine/threonine-protein kinase BRSK2 (Homo sapiens) (UniProt Q8IWQ3); conditions: at 0.1 µM
# T3 sequence (whole entry): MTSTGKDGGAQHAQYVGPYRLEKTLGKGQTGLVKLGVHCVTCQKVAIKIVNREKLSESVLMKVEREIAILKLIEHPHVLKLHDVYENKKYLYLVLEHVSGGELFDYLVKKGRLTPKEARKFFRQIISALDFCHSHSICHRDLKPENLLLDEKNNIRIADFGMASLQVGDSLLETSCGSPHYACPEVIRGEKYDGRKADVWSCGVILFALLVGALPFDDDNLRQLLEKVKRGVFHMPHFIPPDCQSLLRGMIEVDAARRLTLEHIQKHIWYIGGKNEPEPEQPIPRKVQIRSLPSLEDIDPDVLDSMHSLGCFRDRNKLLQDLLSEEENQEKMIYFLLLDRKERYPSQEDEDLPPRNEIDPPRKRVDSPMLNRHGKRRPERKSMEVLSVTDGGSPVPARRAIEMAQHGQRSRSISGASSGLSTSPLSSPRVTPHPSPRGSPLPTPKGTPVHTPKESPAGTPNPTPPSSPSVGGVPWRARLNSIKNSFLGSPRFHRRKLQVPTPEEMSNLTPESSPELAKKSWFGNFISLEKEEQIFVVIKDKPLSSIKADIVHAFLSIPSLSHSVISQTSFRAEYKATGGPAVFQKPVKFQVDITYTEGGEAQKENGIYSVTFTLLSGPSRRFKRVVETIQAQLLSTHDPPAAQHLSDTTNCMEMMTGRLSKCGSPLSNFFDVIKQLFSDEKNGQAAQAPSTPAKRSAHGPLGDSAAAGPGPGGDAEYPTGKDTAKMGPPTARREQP
# [7] = biological target: T3, Serine/threonine-protein kinase BRSK2 (Homo sapiens); conditions: at 1 µM
# [8] = biological target: Calcium/calmodulin-dependent protein kinase type 1D (Homo sapiens) (UniProt Q8IU85); conditions: at 0.1 µM
# Calcium/calmodulin-dependent protein kinase type 1D (Homo sapiens), sequence (Q8IU85 whole entry, looked up): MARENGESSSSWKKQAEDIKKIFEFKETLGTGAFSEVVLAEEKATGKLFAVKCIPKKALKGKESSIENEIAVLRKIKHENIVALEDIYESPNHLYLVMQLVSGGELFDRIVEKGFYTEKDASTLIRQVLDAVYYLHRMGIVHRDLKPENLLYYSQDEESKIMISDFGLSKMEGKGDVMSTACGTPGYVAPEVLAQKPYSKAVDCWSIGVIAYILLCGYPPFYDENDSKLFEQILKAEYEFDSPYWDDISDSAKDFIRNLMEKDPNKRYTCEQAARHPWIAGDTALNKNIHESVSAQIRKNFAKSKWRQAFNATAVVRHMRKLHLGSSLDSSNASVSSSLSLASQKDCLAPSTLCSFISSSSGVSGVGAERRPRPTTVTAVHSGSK
# [9] = biological target: Calcium/calmodulin-dependent protein kinase type 1D (Homo sapiens) (UniProt Q8IU85); conditions: at 1 µM
# [10] = biological target: Calcium/calmodulin-dependent protein kinase type II subunit alpha (Homo sapiens) (UniProt Q9UQM7); conditions: at 0.1 µM;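 further: reported values are averages (mean inhibition of CAMK2A)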
# Calcium/calmodulin-dependent protein kinase type II subunit alpha (Homo sapiens), sequence (Q9UQM7 whole entry): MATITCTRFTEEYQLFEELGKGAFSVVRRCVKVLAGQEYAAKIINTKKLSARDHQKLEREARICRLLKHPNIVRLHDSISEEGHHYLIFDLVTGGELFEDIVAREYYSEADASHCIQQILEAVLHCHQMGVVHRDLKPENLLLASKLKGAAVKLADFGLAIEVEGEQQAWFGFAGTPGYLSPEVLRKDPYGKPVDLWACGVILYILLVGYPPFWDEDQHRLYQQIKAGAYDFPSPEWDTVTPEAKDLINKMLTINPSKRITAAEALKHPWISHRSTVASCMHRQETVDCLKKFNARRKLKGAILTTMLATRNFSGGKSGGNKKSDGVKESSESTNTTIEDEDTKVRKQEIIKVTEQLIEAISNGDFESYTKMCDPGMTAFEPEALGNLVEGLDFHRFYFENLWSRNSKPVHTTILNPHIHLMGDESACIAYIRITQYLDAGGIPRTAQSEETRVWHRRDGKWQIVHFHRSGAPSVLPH
# 5'-AMP-activated protein kinase catalytic subunit alpha-2 (Homo sapiens), sequence (P54646 whole entry, looked up): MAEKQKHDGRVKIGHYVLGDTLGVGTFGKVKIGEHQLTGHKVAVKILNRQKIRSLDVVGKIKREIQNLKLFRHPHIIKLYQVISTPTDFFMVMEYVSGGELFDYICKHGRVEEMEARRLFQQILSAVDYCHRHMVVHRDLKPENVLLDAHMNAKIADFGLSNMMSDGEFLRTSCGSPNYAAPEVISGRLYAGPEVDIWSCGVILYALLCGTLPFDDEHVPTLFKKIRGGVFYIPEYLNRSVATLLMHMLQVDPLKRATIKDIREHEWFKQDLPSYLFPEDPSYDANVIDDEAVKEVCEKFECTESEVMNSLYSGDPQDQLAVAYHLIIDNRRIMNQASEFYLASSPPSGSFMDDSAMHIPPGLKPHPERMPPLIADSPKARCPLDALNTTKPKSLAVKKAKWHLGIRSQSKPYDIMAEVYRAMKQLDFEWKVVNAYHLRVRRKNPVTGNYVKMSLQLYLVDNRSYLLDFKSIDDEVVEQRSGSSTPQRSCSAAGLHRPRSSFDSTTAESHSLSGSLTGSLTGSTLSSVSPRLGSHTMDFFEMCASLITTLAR
Compound,inhibition [1] [%],inhibition [2] [%],inhibition [3] [%],inhibition [4] [%],inhibition [5] [%],inhibition [6] [%],inhibition [7] [%],inhibition [8] [%],inhibition [9] [%],inhibition [10] [%]
CN(c1ccc(NC(=O)Nc2c(Cl)cccc2Cl)cc1)c1ccnc(Nc2cccc(CS(C)(=O)=O)c2)n1,3.21,9.51,30.2,0.84,9.78,2.74,8.66,1.34,-0.13,2.56
Fc1ccc(-c2ncn(C3CCNCC3)c2-c2ccnc(Oc3ccc(Oc4ccccc4)cc3)n2)cc1,3.68,0.78,0.71,3.46,-0.07,1.27,1.66,-0.26,3.87,2.01
CCc1ccc(Oc2nccc(-c3c(-c4ccc(F)cc4)ncn3C3CCNCC3)n2)cc1,7.27,-0.89,3.95,1.81,-0.56,1.84,3.86,1.54,3.63,4.59
C[C@@H](Oc1cc(-n2cnc3ccc(OCC4CCN(C)CC4)cc32)sc1C(N)=O)c1ccccc1Cl,13.7,30.2,71.9,28.5,60,38.5,72.8,1.56,5.96,6.36
CCS(=O)(=O)c1ccc(OC)c(Nc2ncc(-c3cccc(-c4ccccc4F)c3)o2)c1,1.37,1.73,2.9,-0.47,0.8,0,-0.51,0.44,0.18,-1.21
CN(C)c1ccc2c(c1)/C(=C/Nc1ccc(S(N)(=O)=O)cc1)C(=O)N2,26.8,39.5,55.6,11.3,42.7,18.5,54.2,0.43,4.29,3.79
NS(=O)(=O)c1ccc(N/N=C2\C(=O)Nc3ccc(-c4cnco4)cc32)cc1,11.8,5.26,35.2,2.76,14.5,3.56,23.8,-0.53,2.62,0.21
Cc1nnc(-c2ccc(C)c(-c3ccc(C(=O)NCc4ccc(Cl)cc4)cc3)c2)o1,3.56,1,4.79,-2.13,-2.87,1.17,2.51,-1.49,0.04,2.6
COc1cc2ncn(-c3cc(OCCc4ccccc4)c(C(N)=O)s3)c2cc1OC,1.32,1.92,9.13,41.5,76.9,58.3,80.3,0.21,1.85,1.3
C/C(Nc1ccc(S(N)(=O)=O)cc1)=C1/C(=O)Nc2ccccc21,4.96,6.3,34,1.67,18.9,4.55,31.1,-0.31,-0.55,-4.87
CCS(=O)(=O)c1ccc(OC)c(Nc2ncc(-c3ccccc3Cl)o2)c1,2.95,2.27,1.46,-1,-0.58,0.64,-1.12,0.68,1.43,2.2
Fc1ccc(-c2ncn(C3CCNCC3)c2-c2ccnc(Oc3ccc4c(c3)OCO4)n2)cc1,4.45,1.79,3.25,0.76,6.01,3.69,5.73,-0.69,0.53,6.35
CS(=O)(=O)CCNCc1cc(-c2cc3c(Nc4ccc(OCc5cccc(F)c5)c(Cl)c4)ncnc3s2)cs1,3.11,-0.49,3.79,1.37,-0.77,0.67,4.02,0.48,2.27,3.07
C#Cc1cccc(Nc2ncnc3ccc(OCCCCNCCS(C)(=O)=O)cc23)c1,4.43,4.55,12.9,1.77,7.62,3.96,10,-0.65,0.48,3.18
O=C(Nc1n[nH]c2cc(-c3ccccc3)ccc12)C1CC1,7.53,4.99,2.6,4.46,21,3.64,19.7,0.34,-0.38,3.14
CNC(=O)c1cncc(/C=C/c2c(C)cccc2C)c1,0.33,2.16,2.93,1.29,5.17,0.83,5.16,1.13,0.73,2.12
CN(C)CCOc1ccc(-c2cc(-c3ccc4c(c3)CCC4=NO)c(-c3ccncc3)o2)cc1,0.01,0.84,-0.24,-0.05,-0.95,-0.42,1.46,-0.88,1.79,-1.08
